# PubChem BioAssay (EPA / NIEHS)
# Activity calls are given as the source filed them. How the source made its calls: active means hit-call score of the fitted dose curve at least 0.9, where 1 is the maximum; inconclusive means response in the unintended direction; inactive means score below 0.9.
# Target: guinea pig Sigma Receptor, Non-selective Binding, SIGMAR1 (gene 100135589) (UniProt Q60492)
# Test: NVS_OR_gSIGMA_NonSelective: NovaScreen (NVS) Nuclear Receptor Binding Assay for guinea pig Sigma Receptor, Non-selective Binding (AID 2283367)
# Method: NVS_OR_gSIGMA_NonSelective is a biochemical, single-readout assay that uses extracted gene-proteins from Guinea pig brain membranes in a tissue-based cell-free assay. Measurements were taken 1 hour after chemical dosing in a 48-well plate.NVS_OR_gSIGMA_NonSelective is one of one assay component(s) measured or calculated from the NVS_OR_gSIGMA_NonSelective assay. It is designed to make measurements of radioligand binding, a form of binding reporter, as detected with scintillation counting signals by Filter-based radiodetection technology.Data from the assay component NVS_OR_gSIGMA_NonSelective was analyzed into 1 assay endpoint. This assay endpoint, NVS_OR_gSIGMA_NonSelective, was analyzed in the positive analysis fitting direction relative to DMSO as the negative control and baseline of activity. Using a type of binding reporter, loss-of-signal activity can be used to understand changes in the binding as they relate to the gene Sigmar1. Furthermore, this assay endpoint can be referred to as a primary readout, because the performed assay has only produced 1 assay endpoint. To generalize the intended target to other relatable targets, this assay endpoint is annotated to the misc protein intended target family, where the subfamily is chaperone.
# Binding assays used specific radioligands (tritiated, iodinated) with non-radioactive competitive displacement ligands in agonist or antagonist protocols (as indicated) and various reference compounds and inhibitors to titrate specific binding to receptors and transporters. Most enzyme assays (CYPs, kinases, phosphatases, proteases, HDACs) used recombinant protein and specific substrates (fluorescence mostly, some colorimetric and radioactive) and inhibitors, followed by a biochemical separation of substrate and product. All assays for the biochemical HTS were initially run in duplicate at a single concentration (10 uM for CYP450 assays and 25 uM for all others). […] Each assay was run with positive and negative controls, and concurrent controls on every plate. The follow-up (secondary) screen tested active chemical-pairs in concentration series, as well as a few additional assays not tested in the primary screen, some selected negative inactives, and several cases re-run in the concentration series for confirmatory purposes.
# guinea pig Sigma Receptor, Non-selective Binding, SIGMAR1 (gene 100135589), sequence (Q60492 whole entry, looked up): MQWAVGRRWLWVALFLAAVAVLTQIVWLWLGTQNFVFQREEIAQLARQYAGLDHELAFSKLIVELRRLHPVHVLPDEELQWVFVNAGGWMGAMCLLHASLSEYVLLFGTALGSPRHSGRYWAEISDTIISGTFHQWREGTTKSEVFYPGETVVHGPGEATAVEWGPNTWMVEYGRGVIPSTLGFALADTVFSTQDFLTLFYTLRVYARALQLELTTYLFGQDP
Compound,AC50,outcome
O=C(O)CC(O)C(=O)O (centres undefined),14.8 µM (active),
O=C(O)CCN(C1(C(=O)NO)CCCC1)S(=O)(=O)c1ccc(Oc2ccc(F)cc2)cc1,,inactive
CC(C)CCCCCCCOC(=O)CCCCC(=O)OCCCCCCCC(C)C,,inactive
CCCN(C1CCN(C(=O)C2CCNCC2)CC1)[C@@H]1CCc2ccc(OC)cc2C1,7.69 µM (active),
Cc1ccc(C)c(O)c1,8.63 µM (active),
Cc1[nH]cnc1C[C@H]1CCc2c(C)c3ccccc3n2C1=O,10 µM (active),
CCN(C(=O)c1cc(C)cc(OC[C@H](C)Nc2ccncc2)c1)C(C)C,6.22 µM (active),
CN(C)c1ccc(Cc2ccc(N(C)C)cc2)cc1,5.19 µM (active),
O=c1[nH]c2ccc(S(=O)CCN3CCC(Cc4ccc(F)cc4)CC3)cc2o1 (centres undefined),0.339 µM (active),
CC(C)CC(C)(O)C#CC(C)(O)CC(C)C (centres undefined),15 µM (active),
COc1cccc(-c2ccc(/C=C\CN3CCCCCC3)cc2Cl)c1,0.0104 µM (active),
CC[C@H]1CC[C@H](NCc2cc3c(cc2OC)[C@H]2C[C@H]2C(=O)N3C)[C@H](c2ccccc2)N1,10.9 µM (active),
CCOC(=O)COc1ccc2c(c1)CC(NCC(O)c1cccc(Cl)c1)CC2 (centres undefined),,inactive
Cn1c(=O)cc(Oc2ccc(F)cc2F)c2cnc(NCC(C)(C)O)nc21,,inactive
